Assay outcomes deposited in PubChem BioAssay by National Center for Advancing Translational Sciences (NCATS).
Pf growth 96h – P. falciparum growth inhibition at 96 hour, primary screen for plastid delayed-death inhibitors; P. falciparum luciferase reporter growth, 96 h; Potency, µM (titrated, usually from 28.7 µM), inactives show top-dose activity change, negative = inhibition, hits mostly inhibitors; 320,000 tested, 6.9% active; AID 504834; also: potency is read from the fitted curve at half-maximal effect; % is scaled to controls: 0 for no effect and ±100 for the full control effect
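P. falciparum expressing integrated firefly luciferase, in erythrocytes at 2% hematocrit, 0.05% parasitemia, incubated with compounds 96 h at 37 C, 5% CO2. Growth inhibition read as loss of luminescence; two-generation exposure targets delayed-death apicoplast inhibitors.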
CHX counter – counter-screen for Shiga toxin inhibitors: cycloheximide protein synthesis inhibition; 300,000 tested, 12% active; max response, %; cell reporter, cycloheximide protein synthesis inhibition counterscreen; in the data active = max response mostly above about 13%, no sharp cut-off; inactive = mostly below about 14%; also: read at 38.3 µM for the half of the compounds with a filed dose; 0% is about no effect
Pf growth 48h – inhibits P. falciparum growth in the first generation, 48 h. 310,000 tested, 5.9% active. P. falciparum luciferase growth in erythrocytes, 48 h. Potency, µM (top dose mostly 28.7 µM), without a hit: at the top dose activity change, negative = inhibition, hits mostly inhibitors; also: potency is read from the fitted curve at half-maximal effect; % is scaled to controls: 0 for no effect and ±100 for the full control effect
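Here the parasites carry a stable luciferase gene and grow inside erythrocytes in Albumax-based RPMI medium with compound for one erythrocytic cycle. Activity is scored as loss of luminescent signal.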
Sm TGR inh – inhibitors of Schistosoma mansoni thioredoxin glutathione reductase; Q962Y6; purified TGR, DTNB reduction, TNB absorbance 405 nm; Potency, µM (titrated, usually from 114 µM), inactives show at the top dose activity change, negative = inhibition, most hits filed as inhibitors; 360,000 tested, 3% active; also: potency is read from the fitted curve at half-maximal effect; % is scaled to controls: 0 for no effect and ±100 for the full control effect; nearly all actives have a fitted effect of over 60% in size
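First, TGR (20 nM dispensed) and NADPH were mixed with compound. Second, a 15 min room-temperature incubation followed. Third, further NADPH and then DTNB were added to start the reaction. Finally, TNB absorbance was monitored kinetically.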
NS1 inh – influenza NS1 inhibition; Potency, µM (highest dose often 46.1 µM), without a hit: at the top dose activity, positive = more growth; 270,000 tested, 0.4% active; AID 2326; calls by dose curve; also: potency is read from the fitted curve at half-maximal effect; actives are rising curves; nearly all actives have a fitted effect of over 50% in size
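In this qHTS, NS1 from influenza A is expressed in budding yeast, where it slows growth. Cells are switched from glucose to 2% galactose medium (pH 6.0, -URA), treated with compound, and growth recovery is read at OD600.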
Shiga inhibitor – blocks Shiga toxin action in Vero cells | Vero cells, Shiga toxin protein synthesis inhibition reporter | inhibition, % at 38.7 µM | 290,000 tested, 9.2% active | AID 2315; in the data active = inhibition mostly above about 28%, no sharp cut-off; inactive = mostly below about 43%; also: 0% is about no effect
The depositor's hits bear a star; ? = inconclusive; · = not tested or not shown; [ ] = dose if it differs, or a comment. Only some compounds are listed: those with a hit (about 21% of all), similar ones and a draw of the others. Unless noted, calls follow the shape of the dose curve; as a rule, active = well fitted curve in the direction sought with a large enough effect; inconclusive = small, poorly fitted or top-dose-only effect, or another doubt; inactive = no such curve, though single readings can be large; an effect the other way counts as inactive or inconclusive.

SMILES	Pf growth 96h	CHX counter	Pf growth 48h	Sm TGR inh	NS1 inh	Shiga inhibitor
COC(=O)c1cc(NC(=O)c2ccc(OC)cc2)c(=O)oc1C	47%	17	-37%	-9%	·	25
O=C(COC(=O)C12CC3CC(CC(Cl)(C3)C1)C2)Nc1ccc2[nH]c(=O)[nH]c2c1	?	·	?	-25%	·	·
COC(=O)N/N=C\c1ccc(OC(=O)c2ccco2)cc1	?	7	3%	0%	·	12
CCn1c(/C=C/c2cc(Br)ccc2O)nc2ccccc2c1=O	-3%	-2	0.93µM*	-7%	9%	-8
COc1ccc(NC(=O)C(=S)NC2CCCCC2)cc1	18%	47*	117%	8%	0%	118*
CCCC(O)(c1ccc(Cl)cc1)C(CN1CCOCC1)c1ccc(Cl)cc1 (stereo unspecified)	28%	-8	1.9µM*	-4%	1%	-8
Nc1ccc(S(=O)(=O)NC2(C(F)(F)F)NC(=O)N(c3ccc(F)cc3)C2=O)cc1 (stereo unspecified)	22%	-2	39%	-2%	1%	-10
Cc1ccc(/C=C/C(=O)O)cc1S(=O)(=O)N(CCO)CCO	9.3µM*	0	-12%	22µM*	28%	4
Cc1ccc(S(=O)(=O)Nc2cc(C(F)(F)F)ccc2N2CCOCC2)cc1C	?	-2	3.3µM*	-4%	19%	3
CCc1ccc(C(=O)NCC2COc3ccccc3O2)o1 (stereo unspecified)	44%	23*	61%	-13%	-16%	57*
O=C(Nc1ccc(Oc2ccccc2)nc1)C1CCCCN1Cc1ccc(OCCO)cc1 (stereo unspecified)	?	22*	?	?	21%	1
Cc1ccc2[nH]c3c(c2c1)CCc1cn[nH]c1-3	23%	25*	?	?	-30%	28*
CCOC(=O)c1c(NC(=O)COC(=O)c2cnccn2)sc(C(=O)NC)c1C	47%	·	5%	0%	·	·
Cc1ccc(/C=C2\C(=O)NC(=S)N(c3ccccc3F)C2=O)s1	4%	4	7%	7.9µM*	6%	8
CC1(c2ccc3c(c2)OCCCO3)NC(=O)N(CC(=O)Nc2cccc(C#N)c2)C1=O (stereo unspecified)	-7%	·	4%	4%	·	·
FC(F)(F)c1cc(-c2ccccc2)nc2nc(N3CCOCC3)sc12	?	-7	-7%	-4%	·	-13
O=c1ccnc(SCc2ccc(Cl)cc2)[nH]1	·	·	·	·	-9%	·
CCOC(=O)C1=C(C)Nc2ccccc2N/C1=N\S(=O)(=O)c1ccccc1	?	·	-8%	-2%	·	·
C/C=C/Cn1c(SCCCc2ccccc2)nc2c1c(=O)[nH]c(=O)n2C	0.93µM*	-2	?	4%	-74%	-6
O=C(Nc1ccncc1)c1ccc(Cl)c(S(=O)(=O)N2CCCC2)c1	?	·	12µM*	-2%	·	·
N#Cc1sc2nc3c(cc2c1N)CCCC3	12µM*	23*	74%	-6%	-8%	27
COc1ccc(NC(=O)CCNS(=O)(=O)c2cc(Br)cnc2N)c(OC)c1	-3%	-3	-2%	-1%	4%	-11
COc1ccccc1N(CC(=O)Nc1cccc(C(F)(F)F)c1)S(C)(=O)=O	3%	-2	-1%	7%	2%	-1
CCCCNC(=O)CSc1nc(COc2ccccc2)nc2ccccc12	-17%	-3	?	·	2%	14
Cc1ccc(/C=C/C(=O)O)cc1S(=O)(=O)NCCCO	36%	5	-2%	40µM*	11%	11
SMILES	Pf growth 96h	CHX counter	Pf growth 48h	Sm TGR inh	NS1 inh	Shiga inhibitor
Cc1nc(Cl)cc(N/N=C/c2ccc(O)cc2O)n1	?	44*	13%	2%	0%	28*
CN(Cc1cccnc1)C(=O)c1ccc2nc(Cc3ccccc3F)oc2c1	25%	43*	14%	-1%	-13%	61*
COc1cccc(-c2cc(C(=O)NCCCN3CCOCC3)no2)c1	95%	-2	6%	2%	1%	4
COc1cc(OC)cc(C(=O)Nc2ccccc2C(=O)N2CCCC2)c1	78%	30*	122%	-2%	-14%	60*
O=C(COC(=O)CNS(=O)(=O)c1cccc(F)c1)NCCc1ccccc1	27%	·	?	-2%	·	·
Cc1ccccc1C(=O)c1cccn1CC(=O)NCc1ccc(F)cc1	3%	20	14%	-10%	4%	21
CC(=O)c1c(C)[nH]c(C(=O)NCc2ccc(F)cc2)c1C	10%	3	2%	-11%	·	34
O=c1c2c([nH]c3ccccc13)CCCCCC2	3%	-3	?	-5%	-65%	-6
COc1ccc(NC(=O)N2CCC(CO)(CC3CCCCO3)CC2)c(OC)c1 (stereo unspecified)	-12%	5	1%	0%	5%	31
CCC(C)C(=O)N1c2ccccc2C(=C2SC(C(=O)OC)=C(C(=O)OC)S2)C(=S)C1(C)C (stereo unspecified)	?	9	9.3µM*	1%	-14%	21
CC1(C)OC(c2ccccc2)=C/C(=C/C=N/NC(=O)c2ccncc2)O1	88%	5	?	-1%[57.1 µM]	-1%	-25
c1cncc(-c2noc(-c3ccco3)n2)c1	?	56*	180%	-13%	-13%	87*
CC1CCCC(C)N1C(=O)COc1ccc(-c2nnco2)cc1 (stereo unspecified)	-9%	-4	-3%	3%	0%	5
CCOC(=O)c1c(-c2ccccc2)oc2ccc(NS(=O)(=O)c3cc(C)c(C)cc3C)cc12	·	·	·	4%	·	·
COc1ccc(OC)c(C(=O)c2coc3ccc(O)c(CN(C)C)c23)c1	11%	-1	4%	0%	5%	-4
Cc1csc(NC(=O)C2CCCCN2S(=O)(=O)c2ccccc2)n1 (stereo unspecified)	-1%	13*	?	0%	1%	26
CCOC(=O)Nc1ccc2c(c1)N(C(=O)N1CCN(C)CC1)c1ccccc1S2	?	-2	?	-2%	-5%	14
Cc1ccc(S(=O)(=O)NCCc2nnc3ccc(SCC(=O)Nc4nc(C)cs4)nn23)cc1	?	-3	5%	-5%	-1%	19
Cc1onc(-c2ccccc2)c1C(=O)Nc1sc2c(c1C#N)CCC(C)C2 (stereo unspecified)	?	1	2%	6%	-42%	-10
CCOC(=O)Cc1csc(SCC(=O)Nc2oc(C)c3c(C)n[nH]c(=O)c23)n1	?	·	-29%	-31%	·	·
Cc1cc(=O)[nH]c(N/N=C2/CCCC/C2=C\c2ccccc2)n1	?	2	?	22µM*	-8%	19
Cc1ccc(C)c(NC(=O)CSc2nnc(CCNC(=O)OC(C)(C)C)o2)c1	-11%	-7	·	-13%	10%	-11
COc1ccccc1-c1cnn2c(NCc3ccccc3)cc(C)nc12	?	12	-10%	0%	-4%	34
O=C(c1cccc(Br)c1)N1CCN(c2ccc(N3CCOCC3)nn2)CC1	?	·	-14%	-4%	·	·
